# Bioassay records (PubChem BioAssay)
# Tg IFNy HTS – T. gondii growth inhibition with IFN-gamma, primary screen, cell-based; Toxoplasma gondii growth in IFN-gamma-treated host cells; active compounds read low; activity change, negative = inhibition, % (concentration not given with the values); hit rate 3.8% among 69,000; AID 1259416, 2018; in the data active means activity change below about -70%, passing the limit was not always enough;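 further: host cells are HeLa cells infected with Toxoplasma gondii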
# Hits are given with their value; . = inactive; ! = repeats disagree. The sample as a whole holds a higher share of hits than the screen did.
SMILES,Tg IFNy HTS
CCCSCCCNc1nc(-c2nnc(-c3ccccc3)o2)nc2ccccc12,-92
Cn1ncc(C(=O)Sc2ccc(Cl)cc2)c1-n1cccc1,-94.3
CS(=O)(=O)NCc1cnc2n1CCN(CC1CCOC1)CC2 (centres undefined),.
O=C(c1ccco1)N1Cc2nccn2CC(Cn2cncn2)C1 (centres undefined),.
O=C(Nc1ccc(Cl)cc1)Nc1ccno1,.
Cc1nnc2n1CC(c1cccc(C(=O)Nc3ncc(Cc4ccccc4F)s3)c1)CC2 (centres undefined),.
Cn1c2c(ccc1=O)CCN(C(=O)N1CCOCC1)CC2,.
COc1ccc(C(=O)NCCc2sc(-c3ccc(F)cc3)nc2C)c(OC)c1,-86.9
CN(C)Cc1ccc(S(=O)(=O)n2ccc(/C=C/C(=O)NO)c2)cc1,-80.6
C[C@H](c1ccc(Cl)cc1)n1c(CN)n[nH]c1=O,.
COC[C@@H]1CCCN1Cc1cccc(C(=O)Nc2c(C)cnn2C)c1,.
CCOC(=O)c1cccc(P(C)(C)=O)c1,.
O=C(Nc1ccccc1C(=O)NCc1cccnc1)c1cc2ccccc2o1,.
Cc1ccc(NC(=O)OC2CCCCC2)cc1NC(=O)OC1CCCC1,-105
CCCSCCCNc1nc(-c2nnc(-c3cccc(C)c3)o2)nc2ccccc12,-107
CNC(=O)[C@]12CCC3(CCN(Cc4ccc(C)o4)CC3)[C@H]1CN(C(C)=O)C2,.
O=C(Nc1ccc2c(c1)ncn2-c1ccccc1)c1cccs1,-95
Cc1cccc(-c2cn[nH]c2C2CCN(CC3CCOC3)CC2)c1 (centres undefined),.
CCc1ccc2oc(=O)cc(CN3CCN(Cc4nc(-c5cc(C)ccc5C)oc4C)CC3)c2c1,.
CC(C)c1ccc(NC(=O)C2CC(=O)N(CCc3c[nH]c4ccc(Cl)cc34)C2)cc1 (centres undefined),.
C[C@@H]1CN([C@@H](C)CO)C(=O)c2cccc(NS(=O)(=O)c3ccc(F)cc3)c2O[C@H]1CN(C)Cc1ccc(Cl)c(Cl)c1,.
Cc1ccc2c(c1)cc(C(=O)NCCc1nc3cc(C)c(C)cc3[nH]1)n2C,.
Cc1ccc(CSc2nnc3c(n2)[nH]c2ccc(Br)cc23)cc1,-80
COc1ccc(C(=O)NC2CCCc3c2cnn3Cc2ccccc2Cl)cc1 (centres undefined),-80
COc1ccccc1C(=O)N1CCN(Cc2cnc(N(C)C)nc2)CC1,.
SMILES,Tg IFNy HTS
CCCCNC(=O)c1ccc(-c2nc(CN3CCc4ccccc43)c(C)o2)cc1,.
CN(C)CCN(C)C1CCCN(C(=O)c2cnc3c(c2)nnn3C)C1 (centres undefined),.
CNC(=O)N1CCN(Cc2cnn(C)c2)CC2(CCCC(=O)N2)C1 (centres undefined),.
CCOCCCNC(=O)c1nc(Nc2ccccc2)c2ccccc2n1,.
O=C(NCc1cc(F)cc(F)c1)c1c(O)c2cccnc2n(-c2cccc(F)c2)c1=O,.
Fc1ccc(C2Nc3ccc4ccccc4c3C3=C2CCCC3)cc1 (centres undefined),-105.4
COc1nc(OC)nc(N2CC[C@@H](c3ccc4c(c3)OCO4)[C@H](O)C2)n1,.
Cc1ccc(N2CC3(CCN(C(=O)Cc4ccc(F)cc4)C3)CC2=O)cc1 (centres undefined),-113.1
Cc1nc(CCNC(=O)[C@H]2CCCN2C(=O)c2cccc(F)c2)cs1,.
O=S(=O)(c1cccc2nsnc12)N1CCN(C2c3ccccc3-c3ccccc32)CC1,.
O=C(Nc1ncc(SCCN2CCCC2)s1)[C@]1(c2ccc(S(=O)(=O)C3CC3)cc2)C[C@H]1C1CCCCC1,-73
NC(=O)c1cnc2n1CCN(C(=O)c1cn3ccsc3n1)C2,.
CCn1c(C2CCNCC2)nn(CCn2cncn2)c1=O,.
CC(NC(=S)c1ccncc1)c1ccccc1 (centres undefined),.
CN(C)C(=O)COC1COC2(CCN(Cc3cnn(C)c3)C2)C1 (centres undefined),.
CC(=O)Nc1ccc(S(=O)(=O)NC2=NCN(Cc3ccco3)CN2)cc1,.
CN1CCN2c3ccccc3Cc3ccccc3C2C1 (centres undefined),.
Cc1oc(-c2ccc(NC(=O)C3CCC3)cc2)nc1Cn1cccn1,.
CCn1ncnc1-c1c(-c2ccccc2)ncn1CCc1ccccc1OC,.
Cc1cccc(C)c1NC(=O)c1nnn(Cc2nc(-c3ccc(Cl)cc3)oc2C)c1C,-122.3
Cc1nnc(Sc2nc(Sc3nnc(C)s3)nc(N3CCCCC3)n2)s1,-84
NC(=O)C1CCN(C(=O)c2cncc(NS(=O)(=O)c3ccc(F)cc3)c2)CC1,.
CCN1CCC2(CC1)OC(=O)C(C)=C2C(=O)NCCCN1CCN(c2cc(C)ccc2C)CC1,.
Cc1ccc2c(CC(=O)NCCC3CN(C)CCO3)coc2c1 (centres undefined),.
C[C@H]1CN([C@@H](C)CO)S(=O)(=O)c2ccc(C#CC3(O)CCCC3)cc2O[C@H]1CN(C)C(=O)Nc1cccc(F)c1,.
SMILES,Tg IFNy HTS
Cc1cc2oc(=O)cc(C)c2cc1NC(=O)c1cnc(CN2CCCC2)s1,.
COc1cc(NC(=O)Cc2c(C)noc2C)ccc1-n1nc(C)cc1C,.
Cc1cc(F)c(Nc2ncnc3cc(OCc4ccccc4)ccc23)cc1O,-77
CCCC(=O)Nc1ccc2c(c1)CCC(=O)N2CCC,.
Cc1coc2c1C(=O)C(=O)c1c-2ccc2c(C)cccc12,-72.0
CCCCNS(=O)(=O)c1ccc(S(=O)(=O)NCc2ccncc2)cc1,-80.4
COCC1CN(CC2CC2)Cc2cnn(C)c21 (centres undefined),.
CC(C)Nc1nc2c(cc1C(=O)NCC1CC1)CCN(c1ncccn1)CC2,.
COc1ccc(C(=O)Nc2ccc3c(c2)nc(C(F)(F)F)n3C)cn1,.
CNS(=O)(=O)c1ccc(CN2CCCC(CCc3ccc(F)cc3)C2)cc1 (centres undefined),.
CC(C)Oc1ccc(C2CC(=O)N(Nc3ccccc3)C2=O)cc1 (centres undefined),.
O=S(=O)(c1cccs1)N1CCC2(CC1)CN(CCO)c1ccccc12,.
Cc1cccc(CN2CCc3onc(CN(C)C)c3C2)n1,.
Cc1c(CN(C)C(=O)CN2C(=O)NC(=O)C2(C)C)cnn1C,.
CN1CCN(c2oc(-c3ccc(Cl)cc3)nc2C#N)CC1,.
Cc1cc(C(F)(F)F)nc(CCNC(=O)CC2COCCN2)n1 (centres undefined),.
Cc1nc(-c2ccc(Cl)cc2)sc1CCNC(=O)c1cccc(C(F)(F)F)c1,.
CCN(CC)Cc1nc2c(o1)CNC2,.
Cc1ccccc1-c1ccc2c(-c3ncc(C(=O)NCCN(C)C)s3)noc2c1,.
CN1CCC(CN2CCN(CCC(=O)Nc3cccnc3)CC2)CC1,.
O=C(CCC(=O)NC1CCCCCCC1)NCC(O)c1ccccc1 (centres undefined),.
CC(c1ccc(F)cc1)N(C)C(=O)CCN1CCCO1 (centres undefined),.
Cc1ccc2cccc(NS(=O)(=O)c3cn(C)nc3C)c2n1,.
Cc1cc(Br)c2c(c1)c(N=NC(N)=S)c(O)n2C,.
Cc1ccc(CNC(=O)Nc2ccc(-c3nc(-c4cc(C)ccc4C)co3)cc2)cc1,.
O=C(CC12CC3CC(CC(C3)C1)C2)Nc1ccc2c(c1)OCCO2,.
COc1ccc(CN(C)C[C@@H]2OCCCC[C@@H](C)Oc3ccc(NC(=O)C4CCCCC4)cc3C(=O)N([C@H](C)CO)C[C@@H]2C)cc1,.
